Sampled rows, rich in hits. Any-hit rate of the full collection: about 4.1%.
NALP3 yeast inh – inhibitors of NALP3 inflammasome in yeast; actives 0.39% (n = 330,000); Yeast reconstituted NLRP3/ASC/caspase-1, beta-gal luminescence, 24 h; AID 2825; inhibition, % at 10 µM;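 active = inhibition of 50% or more; inactive = inhibition below 50%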;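 also: plate controls were induced DMSO wells for no effect and uninduced yeast grown without galactose for full effect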
NALP1 yeast inh – NALP1 inhibition; actives 0.61% (n = 280,000); inhibition, % at 10 µM; AID 2071; S. cerevisiae NALP1/ASC/caspase-1 growth, X-gal OD620, 72 h; in the data active = inhibition mostly above about 24%, no sharp cut-off; inactive = mostly below about 32%
TIM10 inh – inhibits growth of TIM10 yeast strain; inhibition, % at 10 µM; S. cerevisiae TIM10 strain growth, BacTiter-Glo luminescence, 24 h; actives 1.4% (n = 330,000);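 active = inhibition of 40% or more at the single tested concentration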;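 also: wild-type TIM10 isogenic control strain grown at permissive 25 °C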
tim23-1 inh – growth inhibitors of tim23-1 mutant yeast | actives 1.3% (n = 330,000) | S. cerevisiae tim23-1 growth, BacTiter-Glo luminescence, 24 h | inhibition, % at 20 µM;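 active = growth inhibition of the mutant yeast at or above 50%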;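 also: temperature-sensitive mutant grown at 25 °C; plate controls were DMSO-treated mutant yeast for no effect and medium wells lacking yeast for full effect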
tim10-1 inh – inhibits growth of tim10-1 mutant yeast; S. cerevisiae tim10-1 ts strain growth, BacTiter-Glo, 24 h; AID 463190; inhibition, % at 20 µM; actives 2.2% (n = 330,000);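 active = inhibition of at least 40%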;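 also: mutant grown at 25 °C; 0% = DMSO wells with yeast and 100% = wells holding no yeast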
tim23-1 conf – tim23-1 yeast growth inhibition, confirmed; shares compounds with tim23-1 inh; S. cerevisiae tim23-1 growth, BacTiter-Glo luminescence, 24 h; inhibition, % at 20 µM; actives 83% (n = 4,400);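 active = inhibition above about 39% in either of two replicate wells at 20 µM, limit read from the data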;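 also: temperature-sensitive tim23-1 mutant grown at 25 °C; 0% = DMSO wells with yeast and 100% = medium wells without yeast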
An asterisk follows results filed as active; / = not tested or not shown; ! = not active in a repeat.

SMILES	NALP3 yeast inh	NALP1 yeast inh	TIM10 inh	tim23-1 inh	tim10-1 inh	tim23-1 conf
Fc1cccc(NC(=S)NNc2ccccc2)c1	19	5	18	59*	13	-18
O=C(CCO)c1ccc(O)cc1	18	-12	-5	11	3	/
O=C(OCc1ccc(F)cc1)c1cc(=O)c2ccccc2o1	6	10	12	94*	6	26
COC(=O)c1sc(NC(=O)C(C)c2ccccc2)nc1C (stereo unspecified)	-7	25	17	39	39	/
CCn1c(Cn2nnc(-c3ccccc3)n2)nnc1SCc1ccc(Cl)c(Cl)c1	25	/	28	53*	33	45*
COc1ccc(NS(=O)(=O)c2ccc3c(c2)Cc2ccccc2-3)cn1	33	19	32	64*	21	29
O=C(Nc1ncc(Cc2cccc(Cl)c2)s1)C1CCCO1 (stereo unspecified)	22	18	28	50*	28	43*
COc1ccc(Oc2cccc(Cl)c2CNC(=O)CCC(=O)O)cc1	-2	-1	12	15	10	/
COc1cccc(CC(NC(C)=O)C(=O)NC2CCN(S(=O)(=O)c3ccc(C)cc3)CC2)c1OC (stereo unspecified)	20	-7	5	-2	-4	/
Cc1nc2c(n1C1CCCCC1)C(=O)c1ccccc1C2=O	-22	-16	25	51*	34	40*
COc1cc(/C=N/Nc2cccc3cccnc23)cc(OC)c1O	9	-11	15	13	9	/
Cc1ccccc1NC(=S)N(Cc1cccs1)C1CCCCC1	8	22	28	51*	34	39*
CCOC(=O)Nc1cccc(NC(=O)c2ccccc2F)c1	15	3	14	55*	-30	63*
Cc1nc(SCc2nc3ccc(C(F)(F)F)cc3[nH]2)c2oc3ccccc3c2n1	22	/	7	57*	33	49*
COc1ccccc1N1CCN(C(=O)c2ccc(-c3ccc(Cl)cc3)o2)CC1	22	/	36	52*	37	48*
Cc1csc2nc(O)c(C(=O)NC3CCCCC3C)c(=O)n12 (stereo unspecified)	-6	/	23	67*	30	44*
Cc1cc(C)c(C)c(S(=O)(=O)N2CCC(C(=O)N3CCCCCCC3)CC2)c1C	24	19	25	44	28	/
CC1(C)CC(n2c(NCCO)nc3c(c2=O)C2(CCCC2)Cc2ccccc2-3)CCO1 (stereo unspecified)	-5	14	36	52*	21	49*
O=C(COC(=O)c1ccc(O)cc1)c1ccc2c(c1)OCCO2	-4	/	-17	60*	-17	22
O=C(N/N=C\c1ccc(-c2ccccc2[N+](=O)[O-])o1)C1COc2cc3ccccc3cc2O1 (stereo unspecified)	13	25	36	58*	17	53*
CCCCC(=O)Nc1ccc(NC(=O)c2ccc(C)c([N+](=O)[O-])c2)cc1OC	2	26	10	3	12	/
Cc1ccc(C)c(N=Nc2ccc(O)c3ncccc23)c1	17	2	7	0	33	/
COc1ccccc1C(=O)Nc1cccc(S(=O)(=O)N2CCCC2)c1	-12	-8	2	98*	6	29
CN(Cc1ccccc1F)C(=O)c1ccc2c(=O)n3c(nc2c1)CCC3	20	/	7	13	22	/
O=C(Nc1cccc(-c2ccc(N3CCCCC3)nn2)c1)c1ccc(Br)o1	17	/	19	54*	37	59*
SMILES	NALP3 yeast inh	NALP1 yeast inh	TIM10 inh	tim23-1 inh	tim10-1 inh	tim23-1 conf
O=C(Nc1ccc([N+](=O)[O-])cc1)c1cc(-c2ccccn2)nc2c(Cl)cccc12	4	-1	-18	-14	18	/
CCOc1ccc(NC(=O)c2ccccc2CO)cc1	-1	13	1	58*	17	12
CC(CCC(C)C(C)(C)C)[C@@H]1CC[C@H]2C3C[C@H](OS(O)(=S)=S)[C@H]4C[C@H](OS(O)(=S)=S)[C@@H](OS(O)(=S)=S)C[C@]4(C)[C@H]3CC[C@]12C (stereo partly specified) (tested in a mixture with another compound)	17	/	-59	56*!	-62	11
Oc1ccc(-c2csc(-c3ccccc3)n2)cc1O	39	-16	-39	58*	7	-10
CC(Cc1ccccc1)NC(=O)c1cc2ccccc2o1 (stereo unspecified)	39	10	23	51*	-24	53*
COC(=O)c1c(NS(=O)(=O)Cc2ccccc2)sc2c1CCCC2	-11	29	21	58*	23	52*
COc1cc(OC)cc(C2=NCCN2)c1	3	17	0	0	-8	/
CCOC(=O)N1CCN(c2ncnc3scc(-c4ccccc4)c23)CC1	8	21	9	28	32	/
N/C(=N\OC(=O)c1ccc(Cl)c([N+](=O)[O-])c1)c1ccccn1	10	5	-12	14	29	/
COc1ccc2c(=O)c3c(=O)n(Cc4ccco4)c(-c4ccc(C)cc4)nc3oc2c1	18	6	19	57*	17	46*
COc1ccc(NC(=O)CSc2nc3ccccc3nc2N2CCCC2)cc1	30	2	-13	20	8	/
C#C[C@]1(O)CC[C@H]2[C@@H]3CCC4=Cc5oncc5C[C@]4(C)[C@H]3CC[C@@]21C	-26	/	7	50*	40	50*
O=C(Nc1ncc(Cc2cccc([N+](=O)[O-])c2)s1)c1ccco1	35	-18	17	3	2	/
Cc1ccc(S(=O)(=O)CCc2nnc(NC(=O)c3cnccn3)s2)cc1	14	-3	4	22	25	/
Cc1cc(N2CCOCC2)nc(-c2ccc([N+](=O)[O-])cc2)n1	9	2	1	9	15	/
CC[C@@]1(C(=O)OC)N[C@H](CN(C)C(=O)C2CCCCC2)[C@@H]2C(=O)N(Cc3ccccc3)C(=O)[C@@H]21	2	/	12	13	21	/
CCc1ccc(C(=O)NNc2cc(Cl)cc(Cl)c2)cc1	29	10	6	23	-7	/
Cn1c(-c2ccc(F)cc2)cnc1NCc1cc2c(cc1[N+](=O)[O-])OCO2	14	27	-15	-14	9	/
O=C(/C=C/c1ccc(O)c([N+](=O)[O-])c1)c1ccc2ccccc2c1	13	11	0	11	12	/
S=c1[nH]nc(COc2ccc(Cl)cc2)n1-c1ccc(Cl)cc1	13	10	36	51*	27	41*
O=C(COc1ccccc1-c1ccccc1)N/N=C/c1ccncc1	34	-7	14	53*	16	44*
O=C(COc1cccnc1[N+](=O)[O-])Nc1ccc(F)cc1	14	/	-1	-4	2	/
O=C1CC2(CCN(C(=O)c3cccc([N+](=O)[O-])c3)CC2)Oc2ccccc21	13	/	4	20	14	/
O=C(NCCc1nccs1)C1CCC(=O)N(CCc2ccc(Cl)cc2)C1 (stereo unspecified)	18	-2	-1	9	3	/
